# Measurements: PubChem BioAssay AID1508601 (ICCB-Longwood Screening Facility, Harvard Medical School, 2020)
# In all, about 5,700 compounds went through this assay and about 85 (1%) were called active. Cut-off read from the data, not from the text of the source: active = p53-positive nuclei above about 36% (passing the limit was not always enough); inactive = the rest. The sample as a whole holds a higher share of actives than the screen did.
# What was measured:
# [1] = nuclear p53 accumulation, HPV+ cells – imaging, p53-positive nuclei imaging, 24 h, 48 h (AID 1508601); details: 24/48 h
# [2] = biological target: Cellular tumor antigen p53 (Homo sapiens) (UniProt P04637); assay: as above; details: 24/48 h, stronger effect = higher value
# Cellular tumor antigen p53 (Homo sapiens), sequence (P04637 whole entry, looked up): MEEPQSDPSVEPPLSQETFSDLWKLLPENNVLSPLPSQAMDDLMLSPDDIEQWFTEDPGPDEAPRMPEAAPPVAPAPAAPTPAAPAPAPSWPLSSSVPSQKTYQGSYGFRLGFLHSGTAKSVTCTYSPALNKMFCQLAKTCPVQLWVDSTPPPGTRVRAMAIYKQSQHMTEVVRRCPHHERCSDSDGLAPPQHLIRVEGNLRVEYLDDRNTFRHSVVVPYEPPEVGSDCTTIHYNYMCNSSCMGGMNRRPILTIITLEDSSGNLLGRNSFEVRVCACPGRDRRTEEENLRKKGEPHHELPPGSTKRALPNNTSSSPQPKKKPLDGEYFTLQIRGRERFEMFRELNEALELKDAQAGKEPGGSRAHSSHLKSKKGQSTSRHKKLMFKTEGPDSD
# [3] = measured here: cell number at 24 h, Library stock concentration: 46 uM
# [4] = measured here: cell number at 24 h, Library stock concentration: 278 uM
# [5] = measured here: cell number at 24 h, Library stock concentration: 1.67 mM
# [6] = measured here: cell number at 24 h, Library stock concentration: 10 mM
# [7] = measured here: cell number at 48 h, Library stock concentration: 46 uM
# [8] = measured here: cell number at 48 h, Library stock concentration: 278 uM
# [9] = measured here: cell number at 48 h, Library stock concentration: 1.67 mM
# [10] = measured here: cell number at 48 h, Library stock concentration: 10 mM
# [11] = Library stock concentration: 46 uM
# [12] = Library stock concentration: 278 uM
# [13] = Library stock concentration: 1.67 mM
# [14] = Library stock concentration: 10 mM
# [15] = measured here: p53 positive nuclei at 24 h, Library stock concentration: 46 uM
# [16] = measured here: p53 positive nuclei at 24 h, Library stock concentration: 278 uM
# [17] = measured here: p53 positive nuclei at 24 h, Library stock concentration: 1.67 mM
# [18] = measured here: p53 positive nuclei at 24 h, Library stock concentration: 10 mM
# [19] = measured here: cell number at 24 h, Library stock concentration: 3.33 mM
# [20] = measured here: cell number at 48 h, Library stock concentration: 3.33 mM
# [21] = Library stock concentration: 3.33 mM
# [22] = measured here: p53 positive nuclei at 24 h, Library stock concentration: 3.33 mM
smiles,measurement,setting,value
CC(C)(C)Nc1nc2cc(Cl)c(Cl)cc2nc1S(C)(=O)=O,"nuclei count, normalised",[1]; [3],108%
same,"nuclei count, normalised",[1]; [4],105%
same,"nuclei count, normalised",[1]; [5],93.6%
same,"nuclei count, normalised",[1]; [6],44.4%
same,"nuclei count, normalised",[1]; [7],118%
same,"nuclei count, normalised",[1]; [8],109%
same,"nuclei count, normalised",[1]; [9],106%
same,"nuclei count, normalised",[1]; [10],50%
same,"p53-positive nuclei, normalised",[2]; [11],-0.222% (inactive)
same,"p53-positive nuclei, normalised",[2]; [12],-0.1% (inactive)
same,"p53-positive nuclei, normalised",[2]; [13],-0.239% (inactive)
same,"p53-positive nuclei, normalised",[2]; [14],1.33% (inactive)
same,"p53-positive nuclei, normalised",[2]; [15],-0.151%
same,"p53-positive nuclei, normalised",[2]; [16],-0.151%
same,"p53-positive nuclei, normalised",[2]; [17],0.616%
same,"p53-positive nuclei, normalised",[2]; [18],1.86%
CC(C)CC1(CO)CCCN(C(=O)c2cccc(C#CC(C)(C)O)c2)C1 (configuration not stated),"nuclei count, normalised","[1]; measured here: cell number at 24 h, concentration not given here",99%
same,"nuclei count, normalised","[1]; measured here: cell number at 48 h, concentration not given here",100%
same,"p53-positive nuclei, normalised",[2]; concentration not given here,0.108% (inactive)
same,"p53-positive nuclei, normalised","[2]; measured here: p53 positive nuclei at 24 h, concentration not given here",0.27%
O=C(O)C1=CC(O)C(O)C(O)C1 (configuration not stated),"nuclei count, normalised",[1]; [19],109%
same,"nuclei count, normalised",[1]; [20],109%
same,"p53-positive nuclei, normalised",[2]; [21],-0.187% (inactive)
same,"p53-positive nuclei, normalised",[2]; [22],-0.275%
COc1cc2ncc(-c3ccccc3)nc2cc1OC,"nuclei count, normalised",[1]; [19],78.5%
same,"nuclei count, normalised",[1]; [20],45.1%
same,"p53-positive nuclei, normalised",[2]; [21],55.2% (active)
same,"p53-positive nuclei, normalised",[2]; [22],3.05%
O=C(O)c1cc(-c2ccccc2)nc2ccccc12,"nuclei count, normalised",[1]; [19],111%
same,"nuclei count, normalised",[1]; [20],106%
same,"p53-positive nuclei, normalised",[2]; [21],-0.105% (inactive)
same,"p53-positive nuclei, normalised",[2]; [22],-0.282%
COC(=O)C(NC(=O)c1cc(-c2ccccc2)nc2ccccc12)c1ccccc1 (configuration not stated),"nuclei count, normalised",[1]; [3],105%
same,"nuclei count, normalised",[1]; [4],105%
same,"nuclei count, normalised",[1]; [5],93.3%
same,"nuclei count, normalised",[1]; [6],96.9%
same,"nuclei count, normalised",[1]; [7],111%
same,"nuclei count, normalised",[1]; [8],107%
same,"nuclei count, normalised",[1]; [9],100%
same,"nuclei count, normalised",[1]; [10],103%
same,"p53-positive nuclei, normalised",[2]; [11],-0.241% (inactive)
same,"p53-positive nuclei, normalised",[2]; [12],-0.232% (inactive)
same,"p53-positive nuclei, normalised",[2]; [13],-0.104% (inactive)
same,"p53-positive nuclei, normalised",[2]; [14],0.115% (inactive)
same,"p53-positive nuclei, normalised",[2]; [15],-0.21%
same,"p53-positive nuclei, normalised",[2]; [16],-0.0834%
same,"p53-positive nuclei, normalised",[2]; [17],0.359%
same,"p53-positive nuclei, normalised",[2]; [18],0.069%
CCC(C(C)O)n1ncn(-c2ccc(N3CCN(c4ccc(OCC5CO[C@@](Cn6cncn6)(c6ccc(F)cc6F)C5)cc4)CC3)cc2)c1=O (some centres not stated),"nuclei count, normalised",[1]; [19],91.3%
same,"nuclei count, normalised",[1]; [20],91.4%
same,"p53-positive nuclei, normalised",[2]; [21],-0.489% (inactive)
same,"p53-positive nuclei, normalised",[2]; [22],-0.171%
CCOC(=O)c1sc(NC(=O)c2ccco2)c(SC#N)c1C,"nuclei count, normalised","[1]; measured here: cell number at 24 h, Library stock concentration: 500 nM",118%
same,"nuclei count, normalised","[1]; measured here: cell number at 24 h, Library stock concentration: 1.5 uM",119%
same,"nuclei count, normalised","[1]; measured here: cell number at 24 h, Library stock concentration: 4.6 uM",115%
same,"nuclei count, normalised","[1]; measured here: cell number at 24 h, Library stock concentration: 13.7 uM",107%
same,"nuclei count, normalised","[1]; measured here: cell number at 24 h, Library stock concentration: 41 uM",124%
same,"nuclei count, normalised","[1]; measured here: cell number at 24 h, Library stock concentration: 123 uM",109%
same,"nuclei count, normalised","[1]; measured here: cell number at 24 h, Library stock concentration: 370 uM",113%
same,"nuclei count, normalised","[1]; measured here: cell number at 24 h, Library stock concentration: 1.111 mM",114%
same,"nuclei count, normalised","[1]; measured here: cell number at 24 h, Library stock concentration: 3.333 mM",103%
same,"nuclei count, normalised",[1]; [6],97.4%
same,"nuclei count, normalised","[1]; measured here: cell number at 48 h, Library stock concentration: 500 nM",111%
same,"nuclei count, normalised","[1]; measured here: cell number at 48 h, Library stock concentration: 1.5 uM",109%
same,"nuclei count, normalised","[1]; measured here: cell number at 48 h, Library stock concentration: 4.6 uM",104%
same,"nuclei count, normalised","[1]; measured here: cell number at 48 h, Library stock concentration: 13.7 uM",103%
same,"nuclei count, normalised","[1]; measured here: cell number at 48 h, Library stock concentration: 41 uM",110%
same,"nuclei count, normalised","[1]; measured here: cell number at 48 h, Library stock concentration: 123 uM",106%
same,"nuclei count, normalised","[1]; measured here: cell number at 48 h, Library stock concentration: 370 uM",110%
same,"nuclei count, normalised","[1]; measured here: cell number at 48 h, Library stock concentration: 1.111 mM",112%
same,"nuclei count, normalised","[1]; measured here: cell number at 48 h, Library stock concentration: 3.333 mM",106%
same,"nuclei count, normalised",[1]; [10],101%
same,"p53-positive nuclei, normalised",[2]; Library stock concentration: 500 nM,0.102% (inactive)
same,"p53-positive nuclei, normalised",[2]; Library stock concentration: 1.5 uM,-0.24% (inactive)
same,"p53-positive nuclei, normalised",[2]; Library stock concentration: 4.6 uM,-0.158% (inactive)
same,"p53-positive nuclei, normalised",[2]; Library stock concentration: 13.7 uM,-0.0345% (inactive)
same,"p53-positive nuclei, normalised",[2]; Library stock concentration: 41 uM,0.07% (inactive)
same,"p53-positive nuclei, normalised",[2]; Library stock concentration: 123 uM,0.0394% (inactive)
same,"p53-positive nuclei, normalised",[2]; Library stock concentration: 370 uM,0.143% (inactive)
same,"p53-positive nuclei, normalised",[2]; Library stock concentration: 1.111 mM,0.138% (inactive)
same,"p53-positive nuclei, normalised",[2]; Library stock concentration: 3.333 mM,0.637% (inactive)
same,"p53-positive nuclei, normalised",[2]; [14],1.1% (inactive)
same,"p53-positive nuclei, normalised","[2]; measured here: p53 positive nuclei at 24 h, Library stock concentration: 500 nM",-0.0629%
same,"p53-positive nuclei, normalised","[2]; measured here: p53 positive nuclei at 24 h, Library stock concentration: 1.5 uM",-0.173%
same,"p53-positive nuclei, normalised","[2]; measured here: p53 positive nuclei at 24 h, Library stock concentration: 4.6 uM",-0.116%
same,"p53-positive nuclei, normalised","[2]; measured here: p53 positive nuclei at 24 h, Library stock concentration: 13.7 uM",-0.111%
same,"p53-positive nuclei, normalised","[2]; measured here: p53 positive nuclei at 24 h, Library stock concentration: 41 uM",-0.122%
same,"p53-positive nuclei, normalised","[2]; measured here: p53 positive nuclei at 24 h, Library stock concentration: 123 uM",0.00346%
same,"p53-positive nuclei, normalised","[2]; measured here: p53 positive nuclei at 24 h, Library stock concentration: 370 uM",0.0563%
same,"p53-positive nuclei, normalised","[2]; measured here: p53 positive nuclei at 24 h, Library stock concentration: 1.111 mM",0.34%
same,"p53-positive nuclei, normalised","[2]; measured here: p53 positive nuclei at 24 h, Library stock concentration: 3.333 mM",1.08%
same,"p53-positive nuclei, normalised",[2]; [18],2.09%
